The panel holds about 79,000 compounds, 15% with a hit somewhere; the sample as a whole holds those more often. A number with no mark means an inactive call. Activity calls are given as the source filed them. Cut-off read from the data, not from the text of the source: active = growth inhibition above about 70%; inactive = the rest.
Experiment: NCI Yeast Anticancer Drug Screen. Data for the rad52 strain (AID 147);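 note: 0% = growth of vehicle-treated control cultures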
Settings: S. cerevisiae rad52 mutant growth inhibition, active compounds read high
Description: Growth inhibition of yeast strains with defined genetic alterations is measured as a screen for potential anti-cancer activity. Selected strains with alterations in DNA damage repair or cell cycle control were exposed to compounds and growth inhibition was measured relative to vehicle treated controls. The strain used in this assay is rad52

In the case of `NCc1c(O)ccc2ccccc12`, the growth inhibition (at 1.2 µM) is reported as -17%, the growth inhibition (at 3.7 µM) is reported as -11% and the growth inhibition (at 11.0 µM) is reported as -1%. The growth inhibition (at 33.0 µM) was 64% and the growth inhibition (at 100.0 µM) was 99% (active).
With `CCn1ncc(N=O)c1N` the growth inhibition (at 1.2 µM) was 0%, the growth inhibition (at 3.7 µM) was 3% and the growth inhibition (at 11.0 µM) was 9%. The growth inhibition (at 33.0 µM) was 29% and the growth inhibition (at 100.0 µM) was 58%.
Work on `CC1(C)C(C=O)=CCC1CC(N)=O` (stereo not given) yielded a growth inhibition (at 1.2 µM) of -1%, a growth inhibition (at 3.7 µM) of -1% and a growth inhibition (at 11.0 µM) of 0%. For the same compound, the growth inhibition (at 33.0 µM) was 7% and the growth inhibition (at 100.0 µM) was 80% (active).
Work on `CC(C)c1cccc(O)c(=O)c1` yielded a growth inhibition (at 1.2 µM) of 2%, a growth inhibition (at 3.7 µM) of -3% and a growth inhibition (at 11.0 µM) of 0%. The growth inhibition (at 33.0 µM) was 18% and the growth inhibition (at 100.0 µM) was 99% (active).
For `O=C1C=CC(=O)N1c1ccc2c(c1)OCO2`, the growth inhibition (at 1.2 µM) was 11%, the growth inhibition (at 3.7 µM) was 94% (active) and the growth inhibition (at 11.0 µM) was 100% (active). The growth inhibition (at 33.0 µM) was 100% (active) and the growth inhibition (at 100.0 µM) was 100% (active).
`Cc1c(-c2ccccc2)[nH]c2ccccc12` gave a growth inhibition (at 1.2 µM) of -7%, a growth inhibition (at 3.7 µM) of -8% and a growth inhibition (at 11.0 µM) of -4%. The growth inhibition (at 33.0 µM) was 94% (active) and the growth inhibition (at 100.0 µM) was 99% (active).
For `CN(N=O)C(=O)N[C@@H](C=O)[C@@H](O)[C@H](O)[C@H](O)CO`, the growth inhibition (at 1.2 µM) was 0%, the growth inhibition (at 3.7 µM) was 1% and the growth inhibition (at 11.0 µM) was 5%. The growth inhibition (at 33.0 µM) was 2% and the growth inhibition (at 100.0 µM) was 3%.
`CCCCC1=NNC(=O)C1` showed a growth inhibition (at 1.2 µM) of 2%, a growth inhibition (at 3.7 µM) of 4% and a growth inhibition (at 11.0 µM) of 0%. It also gave a growth inhibition (at 33.0 µM) of 7% and a growth inhibition (at 100.0 µM) of 15%.

Source: PubChem BioAssay (NCI)
